Source: PubChem BioAssay (National Center for Advancing Translational Sciences (NCATS))
Sampled rows, rich in hits. Any-hit rate of the full collection: about 5.7%.
IL-1B inflam inh: qHTS for Inhibitors of Inflammasome Signaling: IL-1-beta AlphaLISA Primary Screen. activity change, % at 57.5 µM. AID 743279, 2014. THP-1 LPS/ATP IL-1B secretion, AlphaLISA, 16 h; stronger effect = lower value. hit rate 4.7% among 360,000; in the data active = activity change below about -50%; inconclusive = mostly about -30% to -49%; note: % is set by controls: 0 for no effect and ±100 for the full control effect
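Secreted IL-1B measured by AlphaLISA bead assay after 16 h compound exposure of THP-1 cells; compounds (final up to 57.5 uM) added 1 h before LPS (250 ng/mL) and ATP (1.25 mM) stimulation; lower signal means less secretion.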
ATXN2 expr inh: Primary qHTS for Inhibitors of ATXN expression; HEK-293 ATXN2-luciferase reporter, luminescence, 24 h; Potency, µM (titrated, usually from 57 µM), inactives show top-dose activity change, negative = inhibition, most hits filed as inhibitors; hit rate 0.72% among 360,000; AID 1745845, 2022; note: potency is the fitted concentration of half-maximal effect; % is set by controls: 0 for no effect and ±100 for the full control effect; nearly all actives have a fitted effect of over 55% in size
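qHTS (up to 57 uM final) was run with 24 h compound exposure of reporter cells at 37 °C. Each well was multiplexed: SteadyGlo luminescence measured ATXN2-luciferase expression after a fluorogenic Gly-Phe-AFC viability readout (25 uM final).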
ATXN viability: Viability Counterscreen for Primary qHTS for Inhibitors of ATXN expression. S2 cells (HEK-293 line with an ATXN2-luciferase reporter) viability, CellTiter-Fluor protease fluorescence, 24 h. Potency, µM (top dose mostly 56.7 µM), usual class: cytotoxic. hit rate 0.49% among 400,000; note: potency is the fitted concentration of half-maximal effect; nearly all actives have a fitted effect of over 40% in size
HepG2 viability: qHTS for Inhibitors of TGF-b: Cytotox Counterscreen; HepG2 CAGA-GFP viability, ATP luminescence, 18 h; Potency, µM (top dose mostly 46.1 µM), without a hit: at the highest dose activity change, negative = cytotoxicity, usual class: cytotoxic; hit rate 0.76% among 410,000; AID 588856, 2011; note: potency is the fitted concentration of half-maximal effect
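HepG2 CAGA-GFP cells (1000/well, DMEM with 1% FBS) received compound, then TGF-beta at 500 pg/mL final, and were incubated 18 hours at 37 degrees C. Viability was read by CellTiter-Glo luminescence. Media-only wells were set as complete cell-killing and DMSO as no toxicity.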
TGFb inhibitor: qHTS for Inhibitors of TGF-b. HepG2 CAGA-GFP TGF-b/SMAD3 reporter, GFP fluorescence, 18 h; TGF-beta stimulated, 500 pg/mL final. Potency, µM (highest dose often 46.1 µM), without a hit: at the highest dose activity, negative = inhibition, most hits filed as inhibitors. hit rate 1.2% among 410,000; note: potency is the fitted concentration of half-maximal effect; % is set by controls: 0 for no effect and ±100 for the full control effect; nearly all actives have a fitted effect of over 65% in size
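Inhibition was scored as loss of TGF-beta-induced (500 pg/mL final, 18 hours, 37 degrees C) GFP in HEPG2 cells carrying a CAGA-GFP reporter, in DMEM with 1% FBS. Well GFP was summed per cell; Activity was normalised to unstimulated and stimulated DMSO wells, then concentration-response fitting.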
* hit, by the source's call; i = inactive; u = inconclusive; x = not tested or not shown; ! = not active in a repeat. Unless noted, calls come from the whole dose curve; as a rule, active = well fitted curve in the direction sought with a large enough effect; inconclusive = small, poorly fitted or top-dose-only effect, or another doubt; inactive = no such curve, though single readings can be large; an effect the other way counts as inactive or inconclusive.

SMILES	IL-1B inflam inh	ATXN2 expr inh	ATXN viability	HepG2 viability	TGFb inhibitor
N/C(=N\OC(=O)c1ccccc1)C(Cc1ccccc1)C(=O)NOC(=O)c1ccccc1 (stereo unspecified)	-89*	u	x	-75%	u
Cc1cccc(N(C)S(=O)(=O)c2ccc(-c3cc(C)no3)s2)c1	77	12%	i	-27%	11µM*
Cc1ccc(-c2nc3c4ccccc4n(CC(=O)N4CCN(c5ccc(F)cc5)CC4)c(=O)n3n2)cc1	x	4%	i	5%	10%
O=C(NCc1ccc(CNC(=O)c2ccco2)cc1)c1ccco1	18	10%	u	1%	18%
CCN(C)c1ccc(/C=C/c2ccnc3ccccc23)cc1	x	x	x	-14%	82%
Cc1nnc2ccc(-c3cccc(NC(=O)c4ccc(Br)o4)c3)nn12	-65*	-4%	i	-35%	3%
COc1ccc(CN(CCC(c2ccccc2)c2ccc(OC(C)C)cc2)C(=O)CCl)cc1OC (stereo unspecified)	-99*	u	x	10µM*	u
COc1ccc(-c2ccc(CN3C(C(C)C)C(=O)N(Cc4cn(CCC5OCCO5)nn4)CCS3(=O)=O)cc2)cc1 (stereo unspecified)	13	-18%	u	-11%	-25%
Cc1ccc(CSc2cn(CC(=O)N3CCCCCC3)c3ccccc23)cc1	x	x	x	-24%	u
CC(C)C[C@@H](CN1CCC[C@H]1CN1C(=O)C(=O)NC[C@@H]1Cc1ccccc1)N1C[C@H](Cc2ccc(O)cc2)N(CC2CCCCCC2)C(=O)C1=O	-76*	u	u	x	x
O=c1[nH]c(-c2ccccn2)nc2sc(-c3ccccc3)cc12	-102*	u	x	2%	u
COc1cc(F)ccc1-c1cc(C(=O)Nc2ccc(C)c(NS(C)(=O)=O)c2)[nH]n1	-4	3%	i	-61%	u
CC1CNCCN1S(=O)(=O)c1cccc2cnccc12 (stereo unspecified)	-91*!	-12%	i	-32%	-21%
COc1ccccc1-c1nc2c(c(SCc3cc(C)ccc3C)n1)Cc1c(CO)cnc(C)c1O2	x	-1%	i	1%	0%
Oc1ccc(Nc2ccnc3cc(Cl)ccc23)cc1	-74*	u	i	-29%	u
CC1C(=O)N2CCCc3cc(S(=O)(=O)Nc4ccc(Br)cc4F)cc1c32 (stereo unspecified)	x	x	x	-2%	-16%
O=C(O)c1ccc(N2C(=O)CSC2=S)cc1	-62*	-35%	i	-17%	6%
CC(C)(C)c1nnc2sc(SCCN3C(=O)c4ccccc4C3=O)nn2c1=O	-5	-14%	i	-14%	-11%
CC(C)C[C@@H](CN1CCC[C@H]1CN1C(=O)C(=O)NC[C@@H]1Cc1ccccc1)N1C[C@H](Cc2ccccc2)N(CCc2ccccc2)C(=O)C1=O	-77*	u	u	x	x
CC(C)CCNC(=O)c1ccc(Cn2c(=O)c3cccn3c3cccnc32)cc1	x	x	x	-12%	-2%
O=C(NCc1ccccc1)C1=C[C@@H](c2csc3ccccc23)C[C@@H](OCCCCO)O1	-12	5.6µM*	u	-15%	u
c1ccc2cc(CCO[C@H]3CCCCO3)ncc2c1	10	u	i	-1%	-5%
CCOc1cc(/C=C/C(=O)c2ccc3c(c2)OCCO3)ccc1OCC(=O)N(C)C	-104*	u	i	-30%	-28%
Cc1cc(F)ccc1NCc1ccccc1[N+](=O)[O-]	-8	-12%	i	-4%	-9%
CC1CC=CC2C1C(=O)N(Cc1ccccc1)C2c1ccc(F)c(Br)c1 (stereo unspecified)	x	x	x	-83%	u
SMILES	IL-1B inflam inh	ATXN2 expr inh	ATXN viability	HepG2 viability	TGFb inhibitor
COc1ccc(C(=O)NC(=C(Cl)Cl)S(=O)(=O)c2ccc(C)cc2)cc1	-95*	u	i	-43%	u
CCN1/C(=C/c2cc[n+](C)cc2)C=Cc2cc(C)ccc21	-63*	u	x	-15%	u
CCOc1ccc(CCNC(=O)c2sc3ncccc3c2-n2cccc2)cc1OCC	x	-13%	u	-43%	-11%
Cc1ccc(-c2noc(CCC(=O)NCC3CCCO3)n2)cc1 (stereo unspecified)	0	11%	i	-23%	-9%
COC(=O)c1cccc(NC(=O)Nc2ccc(Cl)c(Cl)c2)c1	-85*	u	i	11µM*	u
COc1cccc2nc(-c3cccs3)nc(NN3C(=O)C=C(C)C3=O)c12	x	6.1µM*	x	x	x
O=C(CCl)NC(Cc1ccccc1)C(=O)OCC(=O)c1ccc(-c2ccccc2)cc1 (stereo unspecified)	-86*	-22%	15µM*	-61%	u
C=C1CCN(c2ccc(C(=O)NCc3ccccc3)cc2[N+](=O)[O-])CC1	0	5%	i	-19%	-30%
COc1ccccc1C1c2ccc3ccccc3c2Oc2ncn(CCCO)c(=N)c21 (stereo unspecified)	-97*	-30%	20µM*	-32%	0%
Cc1cscc1-c1cc2nc(NCCCN(C)C)n(C)c(=O)c2s1	u	-17%	i	-11%	-8%
CC1=C(CC[C@@H](C)CO)OC2CC3C4CCC5CC(O)CCC5(C)C4CC(=O)C3(C)C12 (stereo partly specified)	-66*	25µM*	u	-25%	2%
COc1ccc(C(O)c2nc(-c3cccc(F)c3)cs2)cc1 (stereo unspecified)	-93*	7%	i	-7%	26%
CC[C@@H](C)[C@H](NC(=O)OC(C)(C)C)c1nnc(S(=O)(=O)Cc2cc(C)ccc2C)o1	0	u	x	-95%	u
O=c1cc(C(F)(F)F)[nH]c2c(OC(F)(F)F)cccc12	-59*	-35%	i	-61%	u
CCOC(=O)N(C)c1c(CC)nc2c(OCCC3CCCCC3)cccn12	-77*	u	u	-51%	u
COc1cccc2cc(C(=O)NCc3ccc(C)cc3)c(=O)oc12	-1	2%	i	3%	19%
CC(=O)Nc1nc(-c2ccc3c(c2)CCN3S(C)(=O)=O)cs1	-27	53%	i	7%	18%
COc1ccc(-c2nc(CN3CCN(c4ccccc4OC)CC3)c(C)o2)cc1	-97*	-26%	i	-11%	-25%
O=C(c1ccc(N2CCC(NCCCn3ncc4ccccc43)CC2)cc1)N1CCOCC1	x	x	i	x	x
COC(=O)c1c(OCc2ccccn2)cc(=O)n2c1CCN(C(=O)c1n[nH]c3c1CCCC3)CC2	x	x	i	x	x
CCOc1ccc(NC(=O)CCc2c(C)nc3c(-c4ccccc4)c(C)nn3c2C)cc1	x	5%	i	-13%	-4%
Cc1cc2cc(CN(Cc3cccs3)C(=S)NCC3CCCO3)c(=O)[nH]c2cc1C (stereo unspecified)	-66*	2%	i	-4%	u
CNc1nc(SCc2ccc(C)cc2)nc2c1CCCC2	-10	-12%	i	-4%	16µM*
CCOC(=O)c1sc(Nc2cccc(Cl)c2)nc1C	-87*	18%	i	-38%	u
